Assay outcomes as filed in PubChem.
In the library only some 0.47% were active in any assay of this set; here they are far more common.
AID inh = blocks human AID cytidine deaminase activity; AID deamination FRET fluorescence, UDG-coupled, 4 h; Potency, µM (doses to about 115 µM), usual class: inhibitors; actives 0.32% (n = 91,000); also: nearly all actives have a fitted effect of over 25% in size
Target sequence (Q9GZX7 whole entry, looked up): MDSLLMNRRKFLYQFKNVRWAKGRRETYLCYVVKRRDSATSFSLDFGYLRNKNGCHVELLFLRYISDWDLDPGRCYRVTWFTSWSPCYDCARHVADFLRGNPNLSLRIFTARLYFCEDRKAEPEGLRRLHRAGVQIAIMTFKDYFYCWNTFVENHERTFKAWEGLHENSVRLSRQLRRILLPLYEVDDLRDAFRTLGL
UDG counterscr = counter-screen for AID inhibitors: uracil-DNA glycosylase inhibition; FRET deamination/UDG coupled assay, UDG read, 4 h; Potency, µM (titrated, usually from 115 µM), for inactives: at the top dose activity change, negative = inhibition, usual class: inhibitors; actives 0.14% (n = 91,000); AID 1347430; also: nearly all actives have a fitted effect of over 65% in size
An asterisk follows results filed as active; i = inactive; u = inconclusive; [ ] = another dose, or the depositor's remark. Calls follow the shape of the dose curve; as a rule, active = well fitted curve in the direction sought with a large enough effect; inconclusive = small, poorly fitted or top-dose-only effect, or another doubt; inactive = no such curve, though single readings can be large; an effect the other way counts as inactive or inconclusive. % is scaled to controls: 0 for no effect and ±100 for the full control effect; potency is read from the fitted curve at half-maximal effect.

SMILES	AID inh	UDG counterscr
CCc1cc2c(CN3CCN(c4ccc(F)cc4)CC3)cc(=O)oc2cc1O	i	-1.1%
Oc1ccc(NCc2ccc(OCc3ccccc3)cc2)cc1	2.82µM*	-22.6%
N#Cc1c(SCC(=O)NCCc2ccccc2)nc(N2CCOCC2)c2c1CCCC2	i	-8.5%
Cc1ccc(C(C)C)c(OCC(=O)N2CCC(c3nc4ccccc4o3)CC2)c1	39.8µM*	-3.7%[57.5 µM]
Cc1ccc2c3cc(-c4ccccc4)cn3ccn12	i	-1.8%
CCN(CC)C(=O)CSc1nc(-c2ccc(C)cc2)nc2c1Cc1c(CO)cnc(C)c1O2	44.7µM*	4.9%
COc1ccc(C2CC(=O)Nc3ccsc32)cc1OCC(N)=O (centres undefined)	i	-0.9%
CC(C)(C)c1ccc(-c2nc(SCCOc3ccc(Cl)cc3)n3[nH]c(=O)cc3n2)cc1	u	-5.0%
CC1CCCCN1C(=O)CSc1nc2ccccc2nc1Cc1ccccc1 (centres undefined)	50.1µM*	-18.5%
Cc1ccc2nc(Cl)c3cc(C(=O)NCCCN(C)Cc4ccccc4)sc3c2c1	u	79.4µM*
CN1C(=O)Cc2cc(S(=O)(=O)CCC(=O)N3CCN(c4ccc(Cl)cc4)CC3)ccc21	i	89.1µM*
CCOCCCNC(=O)c1cc2c(-c3ccc(OC)c(OC)c3)nn(C)c2s1	i	0.1%
CCN(CC)C(=O)Cn1nc(-c2ccc(C)cc2)c2ccccc2c1=O	i	-5.8%
CSc1cccc(NC(=S)NCCSc2ccc(Cl)cc2)c1	i	-9.6%
O=C(/C=C/c1cccc(O)c1)c1cccc(Br)c1	i	-2.1%
CC1(C)CCC2=C(O1)c1ccccc1C(=O)C2=O	7.94µM*	-12.2%
Nc1ccc2c(c1)CCC(=O)N2	i	-7.0%
CCc1ccc(-c2nc3c(c(SCc4ccccc4)n2)Cc2c(CO)cnc(C)c2O3)cc1	i	-6.9%
Cc1ccc(C2CCN(C(=O)c3cnn(-c4ccc(C)cc4)c3C3CCN(C(=O)OC(C)(C)C)CC3)C2)cc1 (centres undefined)	i	52.4%
Cc1ccc2nc(Cl)c3cc(C(=O)N4CCCCC4C)sc3c2c1 (centres undefined)	u	-4.4%
COc1ccccc1CN1CCC(CNC(=O)c2cnn(-c3ccc(C)c(C)c3)c2C2CCN(C(=O)OC(C)(C)C)CC2)CC1	u	46.2%
Cc1ccc(C(=O)/C=C/Nc2ccc(N(C)C)cc2)cc1C	i	0.3%
COc1ccc(-n2c(=O)c3c4c(sc3n(Cc3ccccc3C)c2=O)CCCC4)c(OC)c1	u	-18.9%
Cc1ccsc1C(=O)N(C)C1CCN(CCc2ccccn2)CC1	i	0.5%
CCN(C(=S)Nc1cc(S(=O)(=O)N(C)C)ccc1C)c1cccc2ccccc12	79.4µM*	u
SMILES	AID inh	UDG counterscr
CC(C)NCC(O)c1cc(O)cc(O)c1 (centres undefined)	i	1.9%
Cn1nc(-c2ccc(OCC(=O)N3CCOCC3)cc2)c2ccccc2c1=O	i	3.0%
CCn1cc2nc(SCc3cccc(C(F)(F)F)c3)n(Cc3ccc(Cl)cc3)c(=O)c2n1	25.1µM*	-28.7%
O=C1Cc2cc(S(=O)(=O)N3CCCCC3)cc3c2N1CCC3	u	89.1µM*
c1ccc(CCNc2nc(Nc3ccccc3)c3nccnc3n2)cc1	i	-4.1%
N#Cc1c(-c2ccccc2)cc(-c2cccs2)nc1SCCS(=O)(=O)c1nc2ccccc2s1	i	-3.7%
CCOC(=O)N1CCc2c(sc(NCc3ccc(N(C)C)cc3)c2C(=O)Nc2ccc(OC)cc2)C1	50.1µM*	-28.7%
O=C(/C=C/c1ccc(Cl)cc1Cl)c1ccccc1OC(F)F	i	-8.3%
Cc1cc(-c2csc(Nc3ccc(O)cc3)n2)ccc1F	i	-3.7%
Oc1ccc(NCc2ccc(OCc3ccccc3Cl)cc2)cc1	35.5µM*	79.4µM*
COc1ccccc1-n1c(SCC(N)=O)nc2c(c1=O)C1(CCCCC1)Cc1ccccc1-2	i	-11.0%
CCCOC(=O)c1cccc(Nc2nc(C(=O)OCC)nc3ccccc23)c1	i	89.1µM*
COCC(=O)n1nc(NCc2ccccc2Cl)nc1NCc1ccccc1Cl	i	4.5%
CCn1c(SC(C)C(=O)Nc2nccs2)nnc1-c1ccco1 (centres undefined)	i	0.4%
Cc1ccc(C2CCN(C(=O)c3cnn(-c4cccc(Cl)c4)c3C3CCN(C(=O)OC(C)(C)C)CC3)C2)cc1 (centres undefined)	u	-2.1%
O=c1[nH]c(SCc2ccc([N+](=O)[O-])cc2)nc2c1CCCC2	i	u
OCC1O[C@H]([S-])[C@H](O)[C@@H](O)[C@@H]1O.[Au+] (some centres undefined)	25.1µM*	3.3%
CCOc1ccc(-n2c(SCc3nc(-c4ccccc4C)no3)nnc2-c2ccccc2)cc1	i	8.0%
O=C(NCc1cccs1)c1ccc(CSc2nc3ccncc3n2Cc2ccccc2F)cc1	79.4µM*	4.7%
CCC(Sc1nc2c(sc3ccccc32)c(=O)n1CCc1ccccc1)C(=O)N(CC)CC (centres undefined)	i	9.1%
COC(=O)CSc1nc2c(c(-c3cccs3)c1C#N)CCCC2	i	-6.2%
CC(C)(C)OC(=O)N1CCC(c2c(C(=O)N3CCC(c4ccccc4)C3)cnn2-c2cccc(Cl)c2)CC1 (centres undefined)	39.8µM*	u
COc1ccc(-c2noc(CSc3nnc(C)n3-c3ccc(C)cc3)n2)cc1OC	i	u
CC(C)CN(CC(C)C)CC(O)Cn1cc(/C=C/C(=O)c2ccccc2)c2ccccc21 (centres undefined)	u	-16.1%
OCCNc1nc(Nc2ccc(Br)cc2)nc2nccnc12	u	-4.0%
SMILES	AID inh	UDG counterscr
CCc1ccc(NS(=O)(=O)c2cc(-c3cnc(C4CC4)o3)ccc2C)cc1	i	-8.9%
Cc1ccc(CCNC(=O)c2sc3ncccc3c2-n2cccc2)cc1	i	-6.6%
CC(C)c1ccc(C2C3=C(CC(C)(C)CC3=O)OC3=C2C(=O)CC(C)(C)C3)cc1	i	-8.9%
CC(C)COc1cccc(C(=O)Nc2ccc3oc(-c4ccncc4)nc3c2)c1	i	-6.4%
COc1cc(OC)c(N(C)C(=O)c2cc3c(s2)-c2ccccc2OC3)cc1Cl	i	-6.0%
CC1CCN(S(=O)(=O)c2ccc(NC(=O)C3CC(=O)N(CCc4ccc(F)cc4)C3)cc2)CC1 (centres undefined)	i	89.1µM*
COc1cccc(C2CC(=O)Nc3ccsc32)c1OC (centres undefined)	i	0.8%
Nc1nc2c(s1)C(c1cccc(OCc3cccc(F)c3)c1)CC(=O)N2 (centres undefined)	u	-12.7%
CCCCN(C)c1ccc(-c2n[nH]c(=O)c3ccccc23)cc1[N+](=O)[O-]	i	89.1µM*
CC(C)Cc1nc2cccnc2n1C1CCN(S(=O)(=O)c2ccc3c(c2)CCCC3)CC1	i	79.4µM*
O=C(N/N=C/C=C/c1ccccc1[N+](=O)[O-])NC1CCCCC1	i	-0.1%
CC(C)(C)c1noc(Cn2cnc3ccc(Cl)cc3c2=O)n1	i	-10.9%
CCC(NC(C)C)C(O)c1ccc(O)c(O)c1 (centres undefined)	44.7µM*	-11.7%
CCC(Sc1nc2c(sc3ccccc32)c(=O)n1CCc1ccc(OC)c(OC)c1)C(=O)N(CC)CC (centres undefined)	31.6µM*	-18.1%
CC1Cc2ccccc2N1S(=O)(=O)c1nnc(NC(=O)c2ccccc2)s1 (centres undefined)	i	4.2%
Cc1cccc(N(C)S(=O)(=O)c2cc(-c3cnc(C4CC4)o3)ccc2C)c1	u	79.4µM*
